About 1,300 (0.54%) of roughly 240,000 compounds were called active. Where a call stands in place of a potency, no number is given. Roughly 1% stayed inconclusive and do not appear here. This is one part of a sample in which actives are shown more often than they occur. Calls come from the whole dose curve; as a rule, active = well fitted inhibition curve with a large enough effect; inconclusive = small, poorly fitted or top-dose-only effect; inactive = flat fitted curve, though single readings scatter.
Potency is the fitted concentration of half-maximal effect.

ATP-dependent DNA helicase Q1 (Homo sapiens), sequence (P46063 whole entry, looked up): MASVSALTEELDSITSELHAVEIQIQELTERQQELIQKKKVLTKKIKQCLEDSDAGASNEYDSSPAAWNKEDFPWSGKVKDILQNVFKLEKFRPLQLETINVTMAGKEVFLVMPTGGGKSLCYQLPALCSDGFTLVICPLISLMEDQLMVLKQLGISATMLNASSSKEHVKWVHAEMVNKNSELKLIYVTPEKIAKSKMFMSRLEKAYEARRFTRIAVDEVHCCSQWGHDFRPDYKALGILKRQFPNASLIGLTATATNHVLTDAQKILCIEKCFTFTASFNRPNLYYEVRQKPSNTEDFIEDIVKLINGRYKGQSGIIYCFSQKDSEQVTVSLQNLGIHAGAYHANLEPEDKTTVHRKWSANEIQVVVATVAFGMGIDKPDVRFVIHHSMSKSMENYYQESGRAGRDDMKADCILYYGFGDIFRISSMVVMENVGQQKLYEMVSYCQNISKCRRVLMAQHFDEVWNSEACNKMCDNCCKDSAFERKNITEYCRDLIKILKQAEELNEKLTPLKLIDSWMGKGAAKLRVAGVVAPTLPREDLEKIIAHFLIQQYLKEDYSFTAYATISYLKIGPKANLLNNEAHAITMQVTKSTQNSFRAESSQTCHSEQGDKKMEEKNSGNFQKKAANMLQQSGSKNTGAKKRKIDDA

The target of the assay is ATP-dependent DNA helicase Q1 (Homo sapiens) (UniProt P46063). Description: qHTS Assay for Inhibitors of RecQ-Like Dna Helicase 1 (RECQ1). Note: nearly all actives have a fitted effect of over 30% in size. The following applies: RECQ1 DNA unwinding, red fluorescence kinetic read; series mostly up to 57.3 µM. The text has this:
Survival of cells and the faithful propagation of the genome depend on elaborate mechanisms of detecting and repairing DNA damage. Treatment of advanced cancer relies on radiation therapy or chemotherapy, which kill cancer cells by causing extensive DNA damage. It is often found, that cancer cells develop resistance to therapy through enhanced activity of DNA repair functions; this has led to an increased interest in developing drugs that interfere with DNA repair, which could sensitize cancer cells to conventional therapy.
This validation qHTS assay pertains to human RECQ1, which is important in resolving abnormal DNA structures formed during replication or homologous recombination. Shutting down the expression of RECQ1 leads to chromosomal instability and higher radiation sensitivity in cultured cells.
The validation assay was a fluorescence quenching based kinetic qHTS for RECQ1 Helicase DNA unwinding. The activity was measured as ATP-dependent separation of a 20-bp DNA duplex extended by 30-nt single-stranded tails (forked duplex). The forked DNA substrate was tagged with rhodamine fluorophore (carboxytetramethyl rhodamine, TAMRA) and BHQ-2 (Black Hole Quencher 2) dark quencher. Strand separation results in an increase in the fluorescence of TAMRA (excitation 525 nm, emission 598 nm). This substrate construct operates in a red-shifted region where very few compound library members have been noted to fluoresce (PubChem AIDs 593 and 594). An additional feature of the assay is the inclusion of 2.5 ug/ml poly (dIdC), to reduce interference by compounds such as DNA intercalators, a major source of false inhibitors.
Opher Gileadi, Structural Genomics Consortium, University of Oxford
Screening Center PI: Austin, C.P.
Screening Center: NIH Chemical Genomics Center [NCGC]
Three uL of reaction buffer (25 mM Tris-HCl (pH 8.0), 5 mM NaCl, 2 mM MgCl2, 1mM DTT, 0.01% Tween- 20, and 2.5 ug/ml poly(dI-dC), including enzyme (50 nM RECQ1T1), were dispensed into a 1536-well Greiner black assay plate via solenoid-valve based nanoliter dispensers. Compounds (23 nl each in columns 5-48) and control (23 nl each in column 2 as dose-response) were transferred via a Kalypsys pintool equipped with a 1536-pin array. The plates were incubated for 15 min at room temperature, and then 1 ul of substrates (200 nM DNA and 2 mM ATP, final concentrations) was added to start the reaction. The plate was transferred into a ViewLux high-throughput CCD imager where the reaction progress was measured in a discontinuous kinetic mode (two reads spaced 2 hours apart, with intermediate room temperature incubation of the covered assay plate) by using standard red-fluorescence optics (excitation filter 525 nm, emission filter 598 nm). Enzyme-free and vehicle (DMSO) controls were included for signal normalization.
As to `CC(=O)Nc1ccc(S(=O)(=O)N2N=NC3C2C2CC4C3(CN(C(=O)OC(C)(C)C)S4(=O)=O)O2)cc1` (stereo not given), the Potency result is “inactive”.
To `CCC1=NN2C(=N)/C(=C/c3cc(C)n(-c4ccccc4)c3C)C(=O)N=C2S1` belongs “inactive”.
To `COc1cc(OC)c2c(C)cc(=O)oc2c1C(CCN1CCCCC1)c1ccc(N(C)C)cc1` (stereo not given) belongs “inactive”.
To `Cc1cc(Cl)ccc1NNC(=O)c1snnc1C` belongs “inactive”; to `COC(=O)C(CC(C)C)NS(=O)(=O)c1cc(Br)ccc1Br` (stereo not given), “inactive”.
For `COc1ccc(CN2CCC(=O)c3ccccc3S2(=O)=O)cc1`, the Potency entry was “inactive”.
The entry for `C=CCNC(=O)CSc1nc2scc(-c3ccco3)c2c(=O)n1CC=C` is “inactive”; for `COc1ccc(OCC(=O)Nc2nnc(-c3ccco3)s2)cc1` it is 31.6 µM (active); for `COc1ccc(CCCOC(Cn2ccnc2)c2ccc(OC)cc2)cc1` (stereo not given) it is “inactive”.
The entry for `O=C(O)c1ccc(/C=N/NC(=S)NCc2ccccc2)cc1` is “inactive”; for `Cc1cc(=O)[nH]c(SCC(=O)Nc2ccc(Br)cc2)n1` it is “inactive”.
Regarding `CC(C)c1cnc(NC(=O)Cc2ccccc2)s1`, the Potency entry is “inactive”.
The entry for `CCC1(CC)C(=O)C2=C3C1[C@H](C(=O)OC)C=C(C(=O)OC)C[C@H]3[C@H]1C(=O)N(Cc3ccccc3)C(=O)[C@H]1[C@H]2C` (stereo not given in full) is “inactive”.
For `CCOC(=O)C1=NO[C@@]2(C=C(Br)C(=O)[C@H]3O[C@H]32)C1`, the Potency is 28.2 µM (active).
Consider `O=C1c2cccc(OCC(=O)N3N=C(c4cccs4)CC3c3ccc(F)cc3)c2CCN1Cc1ccccc1` (stereo not given), for which the Potency entry is “inactive”.
To `NCCC(=O)c1ccccc1N` belongs “inactive”; to `C=CCOC(=O)C(=C)C`, “inactive”; to `Cc1cc(/C=N/NC(=O)c2cccnc2)c(C)n1CC(C)C`, “inactive”.
To `O=C(Nc1ccc2nccnc2c1)c1ccco1` belongs “inactive”.
To `Cc1ccc(CNC(=O)C2(C(F)(F)F)C/C(=C\CCO)CCCO2)o1` (stereo not given) belongs “inactive”; to `C/C=C(/C)C(=O)Nc1cccc(C2=NOC3(C2)C[C@@H](C(N)=O)N(C(=O)C2(C)CC2)C3)c1` (stereo not given in full), “inactive”; to `Cc1ccc(S(=O)(=O)Oc2ccc(/C=N/NC(=O)c3c(Cl)cnn3C)cc2)cc1`, “inactive”.
Regarding `CCOC(OCC)OCC`, the Potency entry is “inactive”.
The figure for `O=C1OCCN1C(=O)[C@H]1[C@H](c2ccc(Cl)cc2)C(c2cccc(Cl)c2)=NN1c1ccc(Br)cc1` is 25.1 µM (active); for `OCCC(O)CO` (stereo not given) it is “inactive”.
To `C/C(=N\NC(=S)NCc1ccccc1)C1CCCCC1` belongs “inactive”; to `O=C(O)c1ccc(/C=C2/SC(=S)N(c3cccc(C(F)(F)F)c3)C2=O)cc1`, “inactive”.
The entry for `Nc1nc2c(ncn2[C@@H]2O[C@H](COP(=O)(O)OP(=O)(O)OP(=O)(O)O)[C@@H](O)C2O)c(=O)[nH]1` (stereo not given in full) is “inactive”.
On to `CNC(=O)[C@]1(C(F)(F)F)C[C@H](CCc2ccccc2)CCCO1`, for which the Potency result was “inactive”.
To `N#Cc1ccccc1CN1C(=O)S/C(=C/c2cccn2-c2cccc(C(=O)O)c2)C1=O` belongs 28.2 µM (active); to `CCS(=O)(=O)C1=NSC2=NC(=O)/C(=C\c3cc(C)n(-c4cccc(OC)c4)c3C)C(=N)N21`, “inactive”; to `CC(Cc1ccccc1)C(=O)N(C)Cc1ccccc1` (stereo not given), “inactive”.
The figure for `O=c1c(O)c(Br)ccc2c(Br)c(O)c(O)c(O)c12` is 3.16 µM (active); for `Cc1cc(C)c(OCC(=O)N/N=C/c2ccco2)c(C)c1` it is “inactive”; for `CNc1nnc(-c2ccco2)s1` it is “inactive”.
For `Cc1noc(C)c1-c1ccc2ncnc(NC(C)c3ccco3)c2c1` (stereo not given), the Potency result was “inactive”.
Consider `O=C(CSc1ncn[nH]1)NCc1ccc2c(c1)OCO2`, for which the Potency result is “inactive”.
To `Cc1ccc(CNC(=O)C2(C(F)(F)F)C/C(=C\Cc3ccccc3)CCCO2)o1` (stereo not given) belongs “inactive”; to `O=C(c1cc2c(s1)CCC2)N1CCN(c2ccccc2)CC1`, 11.2 µM (active); to `Cn1c2ccccc2c(=O)c2c(O)cccc21`, “inactive”.
For the compound `COc1ccc(NC(=O)Cn2c(=O)n(Cc3ccco3)c(=O)c3ccccc32)cc1`, the Potency entry is “inactive”.
To `CCCCCCOC(=O)NCC(O)c1ccccc1` (stereo not given) belongs “inactive”; to `O=C(N/N=C/c1sc(N2CCCCC2)nc1-c1cccs1)c1cccnc1`, 10 µM (active).
The figure for `CCOC(=O)CC1C(=O)NCCN1c1nc2c(C)cccn2c(=O)c1/C=C1\SC(=S)N(C(C)CC)C1=O` (stereo not given) is 35.5 µM (active).
To `COc1ccc(C2CC(O)(c3ccccc3)Oc3cc(C)cc(C)c32)cc1` (stereo not given) belongs “inactive”.
Turning to `O=[N+]([O-])c1cc(S(=O)(=O)Nc2cccc(Cl)c2)ccc1N=Nc1c(O)[nH]c2ccccc12`, the Potency entry is “inactive”.
To `C=C1CCN(C(CC(C)C)C(=O)N2CCOCC2)S(=O)(=O)c2ccccc21` (stereo not given) belongs “inactive”.
To `COc1cc(C(F)(F)F)c(C(=O)N(C)c2ccc(Cl)cc2)cn1` belongs “inactive”; to `Oc1ccc(N=Cc2sc3ccccc3c2Cl)cc1`, 8.91 µM (active).
The entry for `O=C(Nc1nnc(SCc2ccccc2)s1)c1ccco1` is “inactive”.

Source of the values: PubChem BioAssay AID2549 (National Center for Advancing Translational Sciences (NCATS), 2010).
